# Sampled rows, rich in hits. Any-hit rate of the full collection: about 17%.
# HT1080 IDH1KD tx – kills HT-1080 cells with IDH1 knockdown | HT-1080 IDH1 knockdown viability, ATP luminescence, 48 h | Potency, µM (doses to about 46.1 µM), actives largely listed as cytotoxic | hit rate 2% among 360,000 | AID 686971
#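 Assay cells: HT-1080 with IDH1 knockdown, 750 per well, RPMI/5% FBS. Exposure: 48 h at 37 °C following 2 h pre-incubation. Read: CellTiter-Glo luminescence; fitted concentration-response, curve class assigned.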
# HepG2 viability – counter-screen for TGF-b inhibitors: cytotoxicity in HepG2 cells; HepG2 CAGA-GFP viability, ATP luminescence, 18 h; Potency, µM (titrated, usually from 46.1 µM), actives largely listed as cytotoxic; hit rate 0.76% among 410,000
#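 CellTiter-Glo luminescence gave cytotoxicity after 18 hours at 37 degrees C. The cells were HepG2 CAGA-GFP in 1% FBS DMEM, stimulated with 500 pg/mL TGF-beta after compound addition. %Activity was normalised to no-cell wells (complete cell-killing) and DMSO (no toxicity), and curves were fitted and classified.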
# TGFb SMAD3 inh – TGF-b pathway inhibition; HepG2 CAGA-GFP TGF-b/SMAD3 reporter, GFP fluorescence, 18 h; TGF-beta stimulated, 500 pg/mL final; hit rate 1.2% among 410,000; AID 588855; Potency, µM (top dose mostly 46.1 µM), actives largely listed as inhibitors; also: nearly all actives have a fitted effect of over 65% in size
#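 Inhibition was scored as loss of TGF-beta-induced (500 pg/mL final, 18 hours, 37 degrees C) GFP in HEPG2 cells carrying a CAGA-GFP reporter, in DMEM with 1% FBS. Well GFP was summed per cell; Activity was normalised to unstimulated and stimulated DMSO wells, then concentration-response fitting.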
# DT40 TDP1 CPT – DT40-hTDP1 cell growth loss with CPT; chicken DT40 Tdp1-/-;hTDP1 cells + 20 nM CPT, ATP luminescence, 48 h; hit rate 12% among 420,000; Potency, µM (doses to about 46.2 µM), actives largely listed as inhibitors; AID 686979; also: nearly all actives have a fitted effect of over 55% in size
#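 Cell growth measured by CellTiter-Glo luminescence after a minimum 48 h, 37 C compound exposure with 20 nM CPT in Tdp1-knockout DT40 cells stably expressing hTDP1, seeded 400/well; qHTS titration format.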
# TDP1 cell noCPT – qHTS for Inhibitors of human tyrosyl-DNA phosphodiesterase 1 (TDP1): qHTS in cells in absence of CPT; DT40 Tdp1-/- hTDP1 cells, no CPT, ATP luminescence, 48 h; Potency, µM (top dose mostly 46.2 µM), actives largely listed as inhibitors; hit rate 15% among 420,000; AID 686978, 2013; also: nearly all actives have a fitted effect of over 55% in size
#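 Seeded 400 DT40-hTDP1 cells/well (vehicle DMSO, no 20 nM CPT); pinned compounds; ≥48 hr at 37 °C; CellTiter-Glo luminescence as viability measure.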
# HT1080NT lethal – kills 2HG-producing HT-1080-NT fibrosarcoma cells; HT-1080-NT fibrosarcoma viability, CellTiter-Glo ATP luminescence, 48 h; hit rate 1.6% among 360,000; Potency, µM (series often up to 46.1 µM), hits mostly cytotoxic;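 also: NT is the 2HG producing partner of a matched IDH1 knockdown line; nearly all actives have a fitted effect of over 55% in size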
#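 Read-out is CellTiter-Glo luminescence after 10 minutes at room temperature, following 48 hours' compound treatment of HT-1080-NT cells (750 cells/well, RPMI, 5% FBS, 37 degrees C).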
# A number is an active result; - = inactive; ? = inconclusive; . = no result shown; [ ] = remark or other dose. Calls follow the shape of the dose curve; as a rule, active = well fitted curve in the direction sought with a large enough effect; inconclusive = small, poorly fitted or top-dose-only effect, or another doubt; inactive = no such curve, though single readings can be large; an effect the other way counts as inactive or inconclusive.
SMILES,HT1080 IDH1KD tx,HepG2 viability,TGFb SMAD3 inh,DT40 TDP1 CPT,TDP1 cell noCPT,HT1080NT lethal
c1ccn2c(c1)nc1c2nc2ccccn21,-,-,-,-,-,-
COc1cc(/C=C/C(=O)c2ccc(NS(=O)(=O)c3ccc(C)cc3)cc2)cc(OC)c1O,?,-,?,?,?,?
CCc1ccccc1NC(=O)CN1C(=O)COc2ccc(S(=O)(=O)Nc3ccccc3)cc21,.,-,?,18µM,26µM,.
COc1ccc2c(c1)OC(C)CN(CCNC(=O)c1cc3cc(F)ccc3[nH]1)C2 (stereo not drawn),.,.,.,-[9.04 µM],?,.
CCC/C=C/c1ccc(CN2C(CC(C)C)C(=O)N(Cc3cn(CC4CCCCC4)nn3)CCS2(=O)=O)cc1 (stereo not drawn),-,-,?,?,23.1µM,?
N[C@H](CCC(=O)N[C@H](CSN=O)C(=O)NCC(=O)O)C(=O)O,.,.,.,-,-,.
COC(=O)c1cc(NC(=O)COC(=O)C2CCC2)cc(C(=O)OC)c1,-,-,-,-,-,-
c1ccc(COc2ccc(OCCCNC3CCCC3)cc2)cc1,?,-,?,?,21µM,23µM
CCOCCN(C(=O)c1ccccc1Cl)c1ccccc1,-,-,-,-,?,-
COc1ccc(-n2c(CCNC(=O)c3ccc(-c4cccc(F)c4)cc3)nnc2SC)cc1,.,.,.,-[9.04 µM],?,.
CCN(CCCNC(=O)c1cc2c(=O)n(CC)c3ccccc3c2s1)c1ccccc1,.,-,?,?,18µM,.
CCOc1ccc(C2OC34CCCCC3C(C#N)(C#N)C2(C#N)C(=N)O4)cc1OC (stereo not drawn),-,-,-,13µM,16µM,-
O=C(Nc1ccc(Cl)c(Cl)c1)Nc1cc(C(=O)N2CCOCC2)ccc1N1CCCCC1,-,-,-,?,?,-
O=C(/C=C/c1ccccc1)NCCc1ccccc1,-,-,-,9.2µM,11.6µM,-
Cc1ccc2c(CC(=O)Nc3ccc(S(=O)(=O)N4CCCCC4)cc3)coc2c1C,.,-,-,13µM,14.6µM,.
Cc1nn(C)cc1C1C2=C(CC(C)(C)CC2=O)N(c2ccccc2)C2=C1C(=O)CC(C)(C)C2,-,-,-,-,-,-
COc1cc2c(oc(=O)c3cc(C)cc(OC)c32)c2c(C3OC(C)C(O)C(C)(O)C3O)ccc(O)c12 (stereo not drawn),?,-,7.1µM,1.5µM,1.5µM,?
Cc1ccc(Cn2c(C)c(C(=O)NCc3cccs3)sc2=O)cc1,-,-,-,?,-,-
O=C(c1ccco1)N1CCN(Cc2cn[nH]c2-c2ccc(F)cc2F)CC1,-,-,-,-,-,-
Cc1cccc(NC(=O)c2cc(-c3cccnc3)nc3c(C)cccc23)n1,?,-,?,?,14.6µM,?
CC(=O)Nc1cccc(OCCOc2cccc([N+](=O)[O-])c2)c1,-,-,-,-,-,-
CC(C)(O)c1[nH]c2cc(F)ccc2c1C(C)(C)O,-,-,-,?,-,-
COc1ccc(C[C@H]2CN3C(=NC[C@@H]3Cc3ccccc3)N2CCNC(=O)c2ccc(C)c(Br)c2)cc1,?,13µM,?,23µM,21µM,?
Cc1noc(C)c1COc1ccc(C(=O)OCC(N)=O)cc1,-,-,-,-,-,-
Fc1ccc(-n2nnnc2-c2cnc(-c3cccs3)nc2C(F)(F)F)cc1,?,-,-,6.5µM,4.6µM,-
SMILES,HT1080 IDH1KD tx,HepG2 viability,TGFb SMAD3 inh,DT40 TDP1 CPT,TDP1 cell noCPT,HT1080NT lethal
O=C(Nc1ncccc1O)c1ccc(Cl)c(S(=O)(=O)N2CCCC2)c1,-,-,-,-,-,-
COc1cc(OC)cc(-c2cc3nc(C)c(CCC(=O)NCCc4cccc(C)c4)c(C)n3n2)c1,.,-,-,16µM,?,.
CN(C)CCN(Cc1ccc(Cl)cc1)c1ccccn1,?,-,-,?,?,-
COc1ccc(CC(NC(C)=O)C(=O)NC2CCN(c3c4c(nc5ncnn35)CCC4)CC2)cc1OC (stereo not drawn),-,-,-,-,-,-
C=CCNCCCCOc1ccccc1-c1ccccc1,?,-,-,?,?,?
CCOc1cccc(CN2CCCC(C(=O)Nc3ccc(-c4ccn[nH]4)cc3)C2)c1O (stereo not drawn),-,-,-,?,-,-
CCOC(=O)c1sc2nc(N3CCOCC3)c3c(c2c1N)CCCC3,-,-,-,?,-,-
COc1cc(NC(=O)N(Cc2ccco2)C2CCN(C(C)=O)CC2)cc(OC)c1OC,.,-,-,-,-,.
Cc1cccnc1C(NC(=O)C1CCN(Cc2ccc(Cl)cc2)CC1)c1ccc(F)cc1 (stereo not drawn),?,-,-,26µM,21µM,?
CN(C)S(=O)(=O)c1cc(NC(=O)C2=COCCO2)ccc1Cl,-,-,-,-,-,-
COc1ccc(-n2cc(CN3CCCC3)c(-c3cccc(F)c3)n2)cc1,-,-,-,?,21µM,-
COCCCNC(=S)N/N=C/c1ccccc1O,-,-,1.8µM,2.6µM,0.58µM,-
C#CC(C)(CC)NC(=O)c1cc2c(n(-c3ccc(Cl)cc3)c1=O)CC(C)(C)CC2=O (stereo not drawn),.,-,-,.,.,.
COc1ccc(-n2cc(CNC3CCN(C)CC3)c(-c3cccc(F)c3)n2)cc1,21µM,11µM,?,15µM,15µM,21µM
COc1ccccc1Cc1c(-c2ccccc2)nc2c(C)cc(Br)cn12,?,-,?,16.4µM,16.4µM,?
O=S(=O)(c1cccc(Cl)c1)c1nnn2c1nc(NCc1ccc3c(c1)OCO3)c1sccc12,.,-,-,?,23µM,.
Cn1c(=O)c2c(nc(N3CCCCCC3)n2CCSc2nc3ccccc3o2)n(C)c1=O,-,-,-,7.3µM,23µM,-
CCCCCc1ccc(OCCCC[n+]2cccc(C)c2)c(CCCCC)c1,4.1µM,-,?,2.3µM,1.2µM,4.1µM
COC(=O)c1ccc2nc(-c3ccc(C)cc3)c(Cc3cccc(F)c3)n2c1,-,.,.,21µM,21µM,-
C=CCCCCCCCCC(=O)OC,.,.,.,-,-,.
Cc1ccc(S(=O)(=O)/N=C(\N)Nc2nc(C)c3cc(C)ccc3n2)cc1,?,-,-,?,?,-
CC12CCC(=O)N1C(C(=O)Nc1ccc(SC(F)F)cc1)CS2 (stereo not drawn),-,-,-,?,-,-
COc1cccc(CNC(=O)c2cccc(-n3c(C)nc4cccnc43)c2C)c1,.,-,?,20.6µM,?,.
COC(=O)[C@]1(CC(C)C)N[C@H](c2ccc(-c3ccc(Cl)c(Cl)c3)cc2)[C@@H]2C(=O)N(C)C(=O)[C@@H]21,-,-,?,?,18.4µM,-
